VLA-4 inh: inhibition in a human VLA-4 binding assay; inhibition, % (about 7 µM as worked out from the volumes in the protocol); VLA-4 expressing cells, ligand binding flow cytometry; P13612; 330,000 compounds, 0.2% hits; in the data active = inhibition above about 50%
Target sequence (P13612 whole entry, looked up): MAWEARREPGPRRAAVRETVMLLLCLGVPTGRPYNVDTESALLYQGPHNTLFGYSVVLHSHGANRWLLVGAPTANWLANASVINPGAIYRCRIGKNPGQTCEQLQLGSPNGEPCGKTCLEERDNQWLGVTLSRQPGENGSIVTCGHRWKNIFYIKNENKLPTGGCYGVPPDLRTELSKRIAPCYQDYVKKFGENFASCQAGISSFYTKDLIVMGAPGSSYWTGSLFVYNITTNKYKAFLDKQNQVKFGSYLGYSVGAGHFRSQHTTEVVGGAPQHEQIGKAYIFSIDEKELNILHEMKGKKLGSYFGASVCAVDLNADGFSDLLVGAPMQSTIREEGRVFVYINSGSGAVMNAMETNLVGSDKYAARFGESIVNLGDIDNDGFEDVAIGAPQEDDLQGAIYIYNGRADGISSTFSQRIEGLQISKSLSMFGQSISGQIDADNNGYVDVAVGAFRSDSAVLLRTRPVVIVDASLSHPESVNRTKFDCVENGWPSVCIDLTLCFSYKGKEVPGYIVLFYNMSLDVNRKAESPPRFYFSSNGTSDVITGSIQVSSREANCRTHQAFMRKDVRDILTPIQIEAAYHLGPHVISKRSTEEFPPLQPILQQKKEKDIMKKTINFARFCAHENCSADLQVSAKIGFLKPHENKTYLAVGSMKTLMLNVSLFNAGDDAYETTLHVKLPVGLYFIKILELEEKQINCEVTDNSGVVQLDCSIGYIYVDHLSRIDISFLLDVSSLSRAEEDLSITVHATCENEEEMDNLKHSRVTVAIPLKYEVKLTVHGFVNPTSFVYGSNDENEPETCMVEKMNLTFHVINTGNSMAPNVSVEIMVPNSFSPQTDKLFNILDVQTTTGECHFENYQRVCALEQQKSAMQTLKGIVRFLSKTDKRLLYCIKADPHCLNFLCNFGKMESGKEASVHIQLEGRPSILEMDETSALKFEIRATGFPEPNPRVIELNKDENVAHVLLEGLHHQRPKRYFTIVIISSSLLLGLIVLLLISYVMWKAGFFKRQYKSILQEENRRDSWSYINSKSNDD
RPL19A-GFP yeast: modulators of TOR pathway RPL19A-GFP in S. cerevisiae. S. cerevisiae RPL19A-GFP strain, flow cytometry, 3 h; stronger effect = lower value. percent response vs DMSO, % at 10 µM. 330,000 compounds, 0.3% hits;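 active = percent response vs DMSO below 50%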;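 note: median channel GFP fluorescence of the barcoded RPL19A-GFP strain; lower means less RPL19A-GFP as with rapamycin TOR inhibition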
LAP4 TOR yeast: modulators of TOR pathway LAP4-GFP in S. cerevisiae; GFP response vs DMSO, % at 10 µM; S. cerevisiae LAP4-GFP multiplex, flow cytometry GFP, 3 h; median GFP as percent of DMSO wells; AID 2023; 320,000 compounds, 0.34% hits;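 active = GFP response vs DMSO above a set limit, about the screen mean plus 3 SD, cut at about 150% in these data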
CIT2 TOR yeast: alters CIT2-GFP fluorescence in TOR pathway yeast screen. GFP response vs DMSO, % at 10 µM. 320,000 compounds, 0.065% hits. S. cerevisiae CIT2-GFP strain, flow cytometry, 3 h; 100 means same as DMSO wells. AID 2029;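 active = GFP response relative to DMSO above a set limit, near the screen mean plus 3 SD, cut at about 150% in these data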;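 note: ratio of well median GFP fluorescence to mean of DMSO wells on the plate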
AGP1-GFP MLPCN: yeast TOR pathway AGP1-GFP modulation; S. cerevisiae AGP1-GFP multiplex flow cytometry, 3 h; GFP as percent of DMSO wells; GFP response vs DMSO, % at 10 µM; 320,000 compounds, 0.02% hits; AID 2066;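 active = GFP response relative to DMSO above a set limit, near screen average plus 3 SD, cut at about 150% in these data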;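 note: median GFP channel fluorescence of the gated AGP1 strain per well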
MEP2 TOR yeast: modulators of TOR pathway MEP2-GFP in S. cerevisiae | S. cerevisiae MEP2-GFP strain, flow cytometry GFP, 3 h; 100% = DMSO control level | GFP response vs DMSO, % at 10 µM | 330,000 compounds, 0.51% hits | AID 2016;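 active = GFP response versus DMSO above a set limit, roughly screen mean plus 3 SD, cut at about 180% in these data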;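 note: median GFP fluorescence of the barcode-gated MEP2-GFP cells per well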
LAP4 cherry2: second confirmation of modulators of TOR reporter LAP4-GFP in yeast. GFP response vs DMSO, % at 10 µM. S. cerevisiae LAP4-GFP strain, flow cytometry GFP, 3 h. AID 2621. shares compounds with LAP4 TOR yeast. 590 compounds, 20% hits;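 active = GFP signal as percent of the solvent control above about 150%, meaning raised reporter expression, limit read from the data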
MEP2 cherry2: reconfirmed MEP2-GFP TOR pathway modulator in yeast; S. cerevisiae MEP2-GFP strain, flow cytometry GFP, 3 h; AID 2622; 590 compounds, 10% hits; shares compounds with LAP4 TOR yeast; GFP response vs DMSO, % at 10 µM;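 active = GFP signal above 150% of the solvent control wells, that is a rise of more than half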;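 note: median channel GFP fluorescence of all gated yeast cells per well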
RPL19A-GFP pick2: reconfirmed modulator of RPL19A-GFP TOR reporter in yeast | shares compounds with LAP4 TOR yeast | S. cerevisiae RPL19A-GFP strain, flow cytometry GFP, 3 h; stronger effect = lower value; 100% means same as DMSO wells | GFP response vs DMSO, % at 10 µM | 590 compounds, 3% hits;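 active = under 65% GFP response relative to DMSO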;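 note: median GFP channel fluorescence per well over the all cells gate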
CIT2-GFP pick2: yeast CIT2-GFP TOR reporter modulation, second cherry pick | shares compounds with LAP4 TOR yeast | S. cerevisiae CIT2-GFP strain, flow cytometry GFP, 3 h; DMSO control wells read 100% | GFP response vs DMSO, % at 10 µM | 590 compounds, 8% hits;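 active = GFP response vs DMSO above about 150%, limit read from the data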;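 note: median green fluorescence per well over all gated yeast cells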
AGP1 GFP CP2: yeast AGP1-GFP TOR reporter modulation, second cherry pick. AID 2643. shares compounds with LAP4 TOR yeast. percent response vs DMSO, % at 10 µM. S. cerevisiae AGP1-GFP strain, flow cytometry GFP, 3 h. 590 tested, under 10 active;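 active = over 150 percent of DMSO response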;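 note: median GFP channel fluorescence over all cells without mother daughter split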
Yeast autofluor: yeast s288c autofluorescence artifact, counter-screen | shares compounds with LAP4 TOR yeast | fluorescence change (kMESF span) at 33 µM | 610 tested, under 10 active | S. cerevisiae s288c, 520 nm autofluorescence, flow cytometry, 3 h; stronger effect = higher value; zero means same as solvent-only cells;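 active = fluorescence span over the dose series, or activity score, above about 33, limit read from the data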
A number is an active result; i = inactive; nt = no result given. A selection: hits, their analogues and other compounds. The true share with any hit is near 1.1%.

SMILES	VLA-4 inh	RPL19A-GFP yeast	LAP4 TOR yeast	CIT2 TOR yeast	AGP1-GFP MLPCN	MEP2 TOR yeast	LAP4 cherry2	MEP2 cherry2	RPL19A-GFP pick2	CIT2-GFP pick2	AGP1 GFP CP2	Yeast autofluor
COc1ccc(C(=O)OCc2c(-c3ccccc3)ncc3ccccc23)cc1	i	i	151	i	i	i	i	i	i	i	i	nt
O=C1C(Cl)=C(NCCc2ccccc2)C(=O)N1CCc1ccccc1	i	i	i	i	i	i	nt	nt	nt	nt	nt	i
O=C(O)c1ccc(NCc2cccc(Br)c2)cc1	i	i	159	i	i	i	i	i	i	i	i	nt
COc1cc(/C=N/NC(=O)c2ccc(N(C)S(=O)(=O)c3ccccc3)cc2)cc(OC)c1OC	i	i	i	i	i	i	nt	nt	nt	nt	nt	nt
Cc1ccc(-c2ccc(C(=O)Nc3cccc(F)c3)o2)c2ccccc12	i	i	171	i	i	i	i	i	i	i	i	nt
Cc1ccc(OCC(=O)Sc2ccc(C)cc2)cc1	i	i	i	i	i	i	nt	nt	nt	nt	nt	nt
Cc1ccc(NN2C(=O)C=C(c3ccc(Cl)cc3)C2=O)cc1	i	i	203	i	i	i	nt	nt	nt	nt	nt	i
O=C(COC(=O)c1cc(Cl)ccc1O)Nc1cc(C(F)(F)F)ccc1N1CCOCC1	i	i	i	i	i	i	nt	nt	nt	nt	nt	nt
CCOC(=O)c1ccc(NC(=O)c2cc3c(s2)CCC3)cc1	i	i	i	i	i	i	nt	nt	nt	nt	nt	nt
CCCCC(CC)CN=C(N)NC(N)=NCCCCCCN=C(N)NC(N)=NCC(CC)CCCC (configuration not stated)	i	i	160	i	i	i	i	i	i	i	i	nt
N#Cc1cc([N+](=O)[O-])c(-n2nnc3ccccc32)c([N+](=O)[O-])c1	i	i	206	i	i	i	nt	nt	nt	nt	nt	i
CN(CC(=O)Nc1ccccc1Cl)CC(=O)Nc1sc2c(c1C(N)=O)CCC2	i	i	i	i	i	i	nt	nt	nt	nt	nt	nt
Cc1ccc(NC(=O)ON=C2CCCC2)cc1	i	i	i	219	i	i	nt	nt	nt	nt	nt	i
O=c1oc(-c2ccccc2F)nc2c1cnn2-c1ccccc1	i	i	i	i	i	i	nt	nt	nt	nt	nt	nt
Cc1ccc(NC(=O)C2CCCN2S(=O)(=O)c2ccc(-c3ccc(=O)[nH]n3)s2)c(C)c1 (configuration not stated)	i	i	i	i	i	i	nt	nt	nt	nt	nt	nt
O=C(NC1CCCCCCC1)c1ccc(F)c(S(=O)(=O)N2CCOCC2)c1	i	i	i	i	i	i	nt	nt	nt	nt	nt	nt
O=C(CCS(=O)(=O)c1ccc2c(c1)NC(=O)CS2)NCCc1ccc(Cl)cc1	i	i	i	i	i	i	nt	nt	nt	nt	nt	nt
O=S(=O)(N/N=C\c1ccc2c(c1)OCO2)c1ccc(F)cc1	i	i	i	i	i	i	nt	nt	nt	nt	nt	nt
O=C1C(Cl)=C(NCCCN2CCOCC2)C(=O)N1CCc1ccccc1	i	i	i	i	i	i	nt	nt	nt	nt	nt	nt
CC(C)c1cc(-c2cc(C(=O)Nc3ccccc3)on2)nc(NC2CCCC2)n1	i	i	i	i	i	i	i	i	i	i	i	nt
O=[N+]([O-])c1ccc(C23CC4CC(CC(O)(C4)C2)C3)cc1	i	i	i	i	i	i	nt	nt	nt	nt	nt	nt
Cc1cc(-c2cc(C(=O)NCc3ccccc3)on2)nc(NCC2CC2)n1	i	i	i	i	i	i	i	i	i	i	i	nt
C=CCN(Cc1cccs1)C(=O)COc1ccc2c(c1)OCO2	i	i	i	i	i	i	nt	nt	nt	nt	nt	nt
Cc1ccc(Nc2nc3ccccc3nc2Nc2c(C)n(C)n(-c3ccccc3)c2=O)cc1	i	i	i	i	i	i	nt	nt	nt	nt	nt	nt
COc1ccc(Cc2nc3ccc(C(=O)N(C)C(C)c4ccon4)cc3o2)cc1 (configuration not stated)	i	i	190	i	i	i	i	i	i	i	i	nt
SMILES	VLA-4 inh	RPL19A-GFP yeast	LAP4 TOR yeast	CIT2 TOR yeast	AGP1-GFP MLPCN	MEP2 TOR yeast	LAP4 cherry2	MEP2 cherry2	RPL19A-GFP pick2	CIT2-GFP pick2	AGP1 GFP CP2	Yeast autofluor
COc1cc(/C=C/C(=O)OCC(=O)Nc2c(C)n(C)n(-c3ccccc3)c2=O)ccc1O	i	i	i	i	i	i	nt	nt	nt	nt	nt	nt
COc1ccc(NC(=O)CC(C)=O)c(OC)c1	nt	nt	nt	nt	nt	nt	i	i	i	i	i	nt
Cc1ccc(C(C)C)c(OCCNCCc2ccccc2)c1	i	i	i	i	i	i	nt	nt	nt	nt	nt	nt
CC(C)NC(=O)CCN1C(=O)c2ccccc2Sc2ncccc21	i	i	i	i	i	i	nt	nt	nt	nt	nt	nt
CN(CC(=O)Nc1ccccc1C(F)(F)F)C(=O)Cc1ccc(S(=O)(=O)N2CCOCC2)s1	i	i	i	i	i	i	nt	nt	nt	nt	nt	nt
Cc1ccc(C(=O)NCCCN2CCOCC2)c(Cl)c1	i	i	i	i	i	i	nt	nt	nt	nt	nt	nt
CCCNc1nc(C)cc(-c2cc(C(=O)NCc3ccccc3)on2)n1	i	i	153	i	i	i	i	i	i	i	i	nt
CC(C)N1CN(c2ccccc2)C(=S)N(c2ccccc2)C1	i	i	nt	nt	nt	i	nt	nt	nt	nt	nt	nt
CSc1nnc(-c2cc3c(s2)-c2ccccc2CC3)o1	i	i	151	i	i	i	i	i	i	i	i	nt
O=C(CN(C1CCCCC1)S(=O)(=O)c1ccc(Cl)cc1)N1CCOCC1	i	i	i	i	i	i	i	i	i	i	i	nt
Cn1c(Cl)cnc1C1CC(=O)c2cc(Cl)ccc2O1 (configuration not stated)	i	i	210	i	i	i	i	i	i	i	i	nt
